Measured values: PubChem BioAssay (Tox21)
Where “and” joins values, the source holds several entries; their conditions need not be identical. Equal values may be shown once. Some structures have more than one record in an assay (separate samples or runs), and their calls can disagree. Calls of active or inactive are those of the source. Entries that show only a call come without a potency. The call rests on the fitted dose curve.

Each molecule was assayed against Estrogen receptor (Homo sapiens) (UniProt P03372) (assay: qHTS assay to identify small molecule agonists of the estrogen receptor alpha (ER-alpha) signaling pathway in the presence of an antagonist (AID 1259383; further: nearly all actives have a fitted effect of over 15% in size)). Settings: VM7Luc4E2 cells, ERE-luciferase, +ICI-182,780, 22 h; series mostly up to 92.4 µM.
Source text: National Center for Advancing Translational Sciences [NCATS] NIH Chemical Genomics Center [NCGC] U.S. Environmental Protection Agency [EPA] National Institutes of Environmental Health Sciences [NIEHS] National Toxicology Program [NTP] Assay overview: Estrogen receptor (ER), a member of nuclear hormone receptor plays an important role in development, metabolic homeostasis and reproduction. Two subtypes of ER, ER-alpha and ER-beta, have similar expression patterns with some uniqueness in both types. Endocrine disrupting chemicals (EDCs) and their interactions with steroid hormone receptors like ER causes disruption of normal endocrine function. Therefore, it is important to understand the effect of environmental chemicals in ER signaling pathway. For identifying ER agonists, VM7Luc4E2 cell line has been used in the current assay. VM7Luc4E2 cell line (provided by Denison MS, University of California) endogenously expresses full-length ER-alpha and is stably transfected with a plasmid containing four estrogen responsive elements (ERE) upstream of a luciferase reporter gene. This current screening for measuring luciferase reporter gene activity using VM7Luc4E2 cells against Tox21 10K library collection is a confirmation study on agonist mode screening in presence of ER-antagonist (ICI-182,780) at 10.0nM final concentration.
Assay Protocol Summary: VM7Luc4E2 cells were cultured in phenol red free assay medium containing 10% charcoal stripped FBS for 5 days prior to the assay. The cells were dispensed at 4,000 cells in 4uL of assay medium per well into white wall/solid-bottom 1536-well plates (Corning Life Sciences, Corning, NY) using a Multidrop Combi (Thermo Fisher Scientific Inc., Waltham, MA) dispenser. After the assay plates were incubated at 37C and 5% CO2 for 24hr, 1uL of 10.0nM (final concentration) ICI-182,780 or assay buffer was added using two separate tips of Flying Reagent Dispenser (FRD, Aurora Discovery, San Diego, CA). Then 23nL of compounds dissolved in DMSO at 15 concentrations and positive controls or DMSO only was transferred to the assay plates by a Pintool station (Wako, San Diego, CA). The assay plates were incubated at 37C and 5% CO2 for 22hr. For luciferase read, 4uL/well ONE-Glo reagent (Promega Corporation, Madison, WI) was added to each well using FRD and after 30min incubation at room temperature, luminescence signal was measured on ViewLux plate reader (PerkinElmer, Shelton, CT).
Potency means the concentration at half of the fitted maximal effect.

Chain of Estrogen receptor (Homo sapiens) (P03372 whole entry, looked up): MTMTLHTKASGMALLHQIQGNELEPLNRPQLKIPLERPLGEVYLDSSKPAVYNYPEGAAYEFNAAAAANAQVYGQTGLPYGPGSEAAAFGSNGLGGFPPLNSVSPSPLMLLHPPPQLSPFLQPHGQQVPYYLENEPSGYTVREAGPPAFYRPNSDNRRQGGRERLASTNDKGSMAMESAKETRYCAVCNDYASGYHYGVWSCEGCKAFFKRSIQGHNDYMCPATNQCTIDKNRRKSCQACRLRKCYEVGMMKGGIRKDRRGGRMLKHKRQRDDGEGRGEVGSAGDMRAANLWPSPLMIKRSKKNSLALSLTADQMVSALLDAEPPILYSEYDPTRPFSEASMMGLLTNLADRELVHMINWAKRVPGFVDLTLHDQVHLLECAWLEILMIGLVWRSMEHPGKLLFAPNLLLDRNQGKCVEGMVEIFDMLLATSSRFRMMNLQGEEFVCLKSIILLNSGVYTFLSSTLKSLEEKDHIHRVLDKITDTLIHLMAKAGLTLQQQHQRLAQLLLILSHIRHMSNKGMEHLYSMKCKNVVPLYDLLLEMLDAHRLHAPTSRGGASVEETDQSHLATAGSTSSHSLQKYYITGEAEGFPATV

| SMILES | Potency |
| --- | --- |
| C=C1CC[C@H](O)C/C1=C\C=C1/CCC[C@]2(C)[C@@H]([C@H](C)CCCC(C)C)CC[C@@H]12 | inactive |
| CCc1nc(N)nc(N)c1-c1ccc(Cl)cc1 | inactive |
| Cc1cc(=O)oc2cc(O)ccc12 | inactive |
| CN[C@H]1CC[C@@H](c2ccc(Cl)c(Cl)c2)c2ccccc21 | inactive |
| C=CCc1ccc(O)c(OC)c1 | inactive |
| CCCCCCCC(=O)OCC(COC(=O)CCCCCCC)OC(=O)CCCCCCC | inactive |
| Nc1c2c(nc3ccccc13)CCCC2 | inactive |
| Cc1c(C(=O)O)c(O)cc2c1C(=O)c1c(O)c([C@@H]3O[C@H](CO)[C@@H](O)[C@H](O)[C@H]3O)c(O)c(O)c1C2=O | inactive |
| NC(=O)c1cccnc1 | inactive |
| CN(C)CCOC(c1ccccc1)c1ccccc1 | inactive |
| C=C(C)C(=O)OCC(C)O (stereo not given) | inactive |
| Cc1ncc([N+](=O)[O-])n1C | inactive |
| CCCc1cc(=O)[nH]c(=S)[nH]1 | inactive |
| NC(CO)(CO)CO | inactive |
| O=c1[nH]cnc2c1ncn2[C@H]1CC[C@@H](CO)O1 | inactive |
| COc1ccc(OC(F)(F)F)cc1CN[C@H]1CCCN[C@H]1c1ccccc1 | inactive |
| CC(C)C(=O)Nc1ccc([N+](=O)[O-])c(C(F)(F)F)c1 | inactive |
| CS(=O)(=O)OCCCCOS(C)(=O)=O | inactive |
| O=CC(=O)c1ccccc1 | inactive |
| CN(C)C(=O)Nc1ccc(Cl)c(Cl)c1 | inactive |

| SMILES | Potency |
| --- | --- |
| Nc1ccc(O)c([N+](=O)[O-])c1 | inactive |
| Nc1ccc2c(c1)CN1C(=O)c3ccccc3C1=N2 | 92 nM (active) |
| CCN(CC)C(=O)c1cccc(C)c1 | inactive |
| CCCCCCCCCCCCCCCC[N+](C)(C)Cc1ccccc1 | inactive |
| NC1CCCCC1 | 1.09 µM (active) and inactive |
| NS(=O)(=O)c1cc2c(cc1Cl)NCNS2(=O)=O | inactive |
| Cc1cccc(C)c1 | inactive |
| COc1ccc(C(Cl)=C(c2ccc(OC)cc2)c2ccc(OC)cc2)cc1 | 15.3 µM (active) and 8.41 µM (active) |
| O=c1[nH]cc(F)c(=O)[nH]1 | inactive |
| CCN(Cc1c(F)cccc1Cl)c1c([N+](=O)[O-])cc(C(F)(F)F)cc1[N+](=O)[O-] | inactive |
| COc1ccc2c(c1)c(CC(=O)O)c(C)n2C(=O)c1ccc(Cl)cc1 | inactive |
| CN1CCc2cccc3c2[C@H]1Cc1ccc(O)c(O)c1-3 | inactive |
| CCOc1ccc(NC(C)=O)cc1 | inactive |
| O=S1(=O)OC(c2ccc(O)cc2)(c2ccc(O)cc2)c2ccccc21 | inactive |
| O=C1OC2(c3ccccc31)c1cc(Br)c(O)c(Br)c1Oc1c2cc(Br)c(O)c1Br | inactive |
| CCCCC1(COC(=O)CCC(=O)O)C(=O)N(c2ccccc2)N(c2ccccc2)C1=O | inactive |
| COc1ccc2cc(S(=O)(=O)N[C@H](CC(=O)N[C@H](Cc3ccc(CN4[C@H](C)CCC[C@@H]4C)cc3)C(=O)N(C)C(C)C)c3ccc4c(c3)OCO4)ccc2c1 | inactive |
| O=C(O)c1ccccc1 | inactive |
| CN1[C@@H]2CC(OC(=O)[C@H](CO)c3ccccc3)C[C@H]1[C@@H]1O[C@@H]12 (stereo not given in full) | inactive |
| CC(=O)CCC(=O)O | inactive |
